Experimental data published in PubChem BioAssay AID504333 (National Center for Advancing Translational Sciences (NCATS), 2011).
In all, about 360,000 compounds went through this assay and about 16,000 (4.4%) were called active. Not shown: some 9% with an inconclusive outcome. Calls follow the shape of the dose curve; as a rule, active = well fitted inhibition curve with a large enough effect; inconclusive = small, poorly fitted or top-dose-only effect; inactive = no such curve, though single readings can be large or run the other way. This excerpt belongs to a sample that is enriched for actives.

target: Bromodomain adjacent to zinc finger domain protein 2B (Homo sapiens) (UniProt Q9UIF8); test: qHTS Assay for Inhibitors of BAZ2B; conditions: AlphaScreen BAZ2B-H3K14Ac peptide displacement; series mostly up to 114 µM; also: nearly all actives have a fitted effect of over 60% in size
Sequence (Q9UIF8 whole entry, looked up, the tested form may be a part): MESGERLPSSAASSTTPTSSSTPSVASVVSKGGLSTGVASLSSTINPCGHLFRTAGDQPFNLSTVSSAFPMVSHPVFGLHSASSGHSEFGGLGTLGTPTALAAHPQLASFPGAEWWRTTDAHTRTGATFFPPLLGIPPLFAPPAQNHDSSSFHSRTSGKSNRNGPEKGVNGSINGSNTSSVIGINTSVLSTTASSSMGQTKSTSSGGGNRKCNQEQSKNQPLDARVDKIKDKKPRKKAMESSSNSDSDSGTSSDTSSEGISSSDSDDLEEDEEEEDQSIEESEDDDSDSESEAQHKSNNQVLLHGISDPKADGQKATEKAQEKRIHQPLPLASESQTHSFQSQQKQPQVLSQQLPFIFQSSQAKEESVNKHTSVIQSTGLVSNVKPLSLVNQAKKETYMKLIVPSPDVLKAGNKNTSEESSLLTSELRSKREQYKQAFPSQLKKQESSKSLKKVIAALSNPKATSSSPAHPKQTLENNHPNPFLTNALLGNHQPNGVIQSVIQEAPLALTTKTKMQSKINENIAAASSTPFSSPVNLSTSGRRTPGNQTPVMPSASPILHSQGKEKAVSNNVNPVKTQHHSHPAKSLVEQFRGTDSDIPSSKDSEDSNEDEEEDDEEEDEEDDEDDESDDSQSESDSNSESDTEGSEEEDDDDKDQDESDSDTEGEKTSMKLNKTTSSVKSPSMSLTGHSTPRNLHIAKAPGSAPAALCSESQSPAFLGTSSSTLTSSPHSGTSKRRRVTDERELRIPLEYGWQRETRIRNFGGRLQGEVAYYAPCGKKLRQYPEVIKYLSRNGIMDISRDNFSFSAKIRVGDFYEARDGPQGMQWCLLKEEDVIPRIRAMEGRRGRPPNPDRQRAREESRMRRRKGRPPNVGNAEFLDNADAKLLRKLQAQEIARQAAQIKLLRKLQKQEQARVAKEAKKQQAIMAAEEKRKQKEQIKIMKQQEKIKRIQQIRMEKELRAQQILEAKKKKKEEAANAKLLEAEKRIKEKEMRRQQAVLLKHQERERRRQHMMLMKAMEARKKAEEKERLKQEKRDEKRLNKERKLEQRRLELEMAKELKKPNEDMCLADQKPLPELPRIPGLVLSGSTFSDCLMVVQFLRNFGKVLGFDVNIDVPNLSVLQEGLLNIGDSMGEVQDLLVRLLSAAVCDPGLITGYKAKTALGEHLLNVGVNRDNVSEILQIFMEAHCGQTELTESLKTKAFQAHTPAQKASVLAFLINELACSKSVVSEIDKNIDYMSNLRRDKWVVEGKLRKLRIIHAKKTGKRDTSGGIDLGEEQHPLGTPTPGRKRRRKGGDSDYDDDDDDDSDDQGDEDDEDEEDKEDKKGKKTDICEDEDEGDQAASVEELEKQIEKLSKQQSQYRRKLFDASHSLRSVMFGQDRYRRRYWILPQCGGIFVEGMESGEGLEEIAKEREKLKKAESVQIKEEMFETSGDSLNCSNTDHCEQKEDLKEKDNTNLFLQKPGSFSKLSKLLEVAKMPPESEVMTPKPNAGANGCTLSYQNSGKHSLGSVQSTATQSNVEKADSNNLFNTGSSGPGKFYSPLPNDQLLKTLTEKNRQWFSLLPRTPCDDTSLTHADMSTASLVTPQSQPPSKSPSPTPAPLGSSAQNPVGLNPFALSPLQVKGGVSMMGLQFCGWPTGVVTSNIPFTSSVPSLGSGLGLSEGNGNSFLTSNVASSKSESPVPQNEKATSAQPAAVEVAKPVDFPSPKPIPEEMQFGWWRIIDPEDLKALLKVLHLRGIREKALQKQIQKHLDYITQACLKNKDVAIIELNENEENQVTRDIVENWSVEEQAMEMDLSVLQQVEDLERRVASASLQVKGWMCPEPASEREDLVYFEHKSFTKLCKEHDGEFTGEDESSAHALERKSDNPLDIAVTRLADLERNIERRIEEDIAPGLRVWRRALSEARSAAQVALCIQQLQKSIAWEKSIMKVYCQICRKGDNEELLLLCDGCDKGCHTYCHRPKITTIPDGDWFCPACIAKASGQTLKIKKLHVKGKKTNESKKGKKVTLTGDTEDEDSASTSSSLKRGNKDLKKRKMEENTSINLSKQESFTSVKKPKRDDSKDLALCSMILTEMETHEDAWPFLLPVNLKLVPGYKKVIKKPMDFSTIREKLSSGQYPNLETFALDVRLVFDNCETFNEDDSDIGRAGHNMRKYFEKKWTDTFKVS
Text: BAZ2B (bromodomain adjacent to zinc finger domain, 2B) belongs to a family of ubiquitously expressed bromodomain containing proteins, which biological function has not yet been elucidated. […] The interaction of BAZ2B with ISWI mediated by the BAZ1 motif has recently been described. […] The protocol is based on the AlphaScreen (PerkinElmer) displacement assay developed by NCGC [5], but uses the peptide ligand Biot-H3K14Ac, a high affinity binding partner for BAZ2B, in an AlphaScreen format. Although AlphaScreen has significant advantages with its utility in a variety of epigenetic target assays, the primary screening data provided in this deposition should be used with caution due to the prevalence of screening artifacts. The top compound concentration tested was 110uM in this assay, which increases number of actives and potential artifacts. An AlphaScreen counterscreen is highly recommended to be run against any putative actives to eliminate non-specific artifacts. Alternatively, one can use other AlphaScreen assays in PubChem to filter out promiscuous hits. Eberharter, A. et al. ACF1 improves the effectiveness of nucleosome mobilization by ISWI through PHD-histone contacts. The EMBO journal 23, 4029-4039. 2004. PMID: 15457208 [2] Jones, M.H. et al. A novel family of bromodomain genes. Genomics 63, 40-45. 2000. PMID: 10662543 [3] Yasgar, et al. Compound Management for Quantitative High-Throughput Screening. JALA. 2008 Apr;13(2):79-89. PMID: 18496600 [4] Inglese, et al. Quantitative high-throughput screening: a titration-based approach that efficiently identifies biological activities in large chemical libraries. Proc Natl Acad Sci. 1;103(31):11473-8. 2006. PMID: 16864780 [5] Quinn et al. A chemiluminescence-based method for identification of histone lysine methyltransferase inhibitors. Mol Biosyst 6(5): 782-8. 2010. PMID: 20567762 [6] Baell,Holloway. New substructure filters for removal of pan assay interference compounds (PAINS) from screening libraries and for their exclusion in bioassays. J Med Chem. 53(7):2719-40. 2010. PMID: 20131845 NIH Molecular Libraries Probe Production Network [MLPCN] NIH Chemical Genomics Center [NCGC] Structural Genomics Consortium (SGC) NIH Grant: 5U54 MH084681-02
To each well of a 1,536w plate, 2ul of BAZ2B protein (final 50nM) and 1ul biotinylated histone peptide acetylated at Lys14 [b-H3(5-23)K14Ac] (final 50nM) were added in 1x PBS buffer, pH 7.4, containing 0.01% Tween-20, using a nanoliter dispenser. Formation of a protein-peptide complex proceeded at room temperature for 30 min. A Kalypsys pin-tool was employed to transfer 23 nL of library compound solution in DMSO to each well. Following a 30 min incubation of the protein-peptide complex with compounds at room temperature, a mixture of 40 ug/mL each streptavidin-coated donor and nickel chelate acceptor AlphaScreen beads (final 10 ug/mL) were added in a 1ul dispense for a final volume of 4ul. A brief centrifugation followed (1000rpm, 1 min) and were then incubated protected from the light for 20 min at room temperature. Plates were read on an EnVision multilabel plate reader using the 1,536 plate HTS AlphaScreen aperture (excitation time 80 ms, measurement time 240 ms).
% is scaled to controls: 0 for no effect and ±100 for the full control effect; potency is read from the fitted curve at half-maximal effect.

Potency, active:
Fc1ccc(-c2ccc(CNCc3ccccn3)o2)cc1Cl 31.6 µM
Cc1ccc(-c2nc3ccccn3c2Nc2c(C)cccc2C)o1 28.2 µM
CC(C)(C)C(=O)OCc1nc(-c2ccc(O)c(O)c2)cs1 56.2 µM
CC1CCN(S(=O)(=O)c2ccc3c(ccn3CCC(=O)NCc3ccc(N(C)C)cc3)c2)CC1 28.2 µM
COc1ccc(Cl)cc1NC(=O)CN(C)Cc1ccc(OC)c(OC)c1 20 µM
CC(=O)c1cc(C#N)c(N2CCCCC2)nc1C 56.2 µM
Cc1ccc(Oc2ccc(N)cc2)cc1 31.6 µM
O=C(O)c1cscn1 20 µM
COc1ccccc1CN1CCN(C(c2ccccc2)c2ccccc2)CC1 79.4 µM
COc1cc(-c2nnc(NC(=O)C3=COCCO3)o2)cc(OC)c1OC 39.8 µM
Cn1cccc1/C=C1\SC(=S)N(NC(=O)c2ccc(Cl)cc2)C1=O 12.6 µM
COc1cc(N2CCCC2)c(OC)cc1/C=C(/C#N)c1cccc(Br)c1 10 µM
O=C(COC(=O)c1ccc(F)cc1F)Nc1ncccn1 50.1 µM
CC(C)c1ccc(NC(=O)c2ccc(Cn3nc(N4CCN(c5ccccc5)CC4)ccc3=O)o2)cc1 39.8 µM
N#Cc1c(Cl)nc(-c2cccnc2)nc1-c1ccccc1 70.8 µM
COc1ccc(NC(C(=O)Nc2cccc(C(C)=O)c2)c2ccccc2)cc1 (stereo unspecified) 50.1 µM
CCOC(=O)c1c(NC(=O)CSc2nnc(Cc3csc(N)n3)n2C)sc(C)c1C 12.6 µM
COc1ccc(/C=C/C2=CC(C)(C)NC(=S)N2)c(OC)c1 39.8 µM
O=[N+]([O-])c1cc(C(F)(F)F)ccc1NN=C1CCCC1 10 µM
Cc1ncc(CO)c(/C=N/NC(=O)c2cccc(S(=O)(=O)N3CCCC3)c2)c1O 28.2 µM

Potency, inactive:
COc1ccnc(Oc2ccccc2)c1-c1ncn[nH]1
CCOc1ccc(NC(=O)C(CC(C)C)N2Cc3ccccc3C2=O)cc1 (stereo unspecified)
Cc1cccc(CC(=O)N2CC(=O)Nc3ccc(F)cc3C2c2ccccc2)c1 (stereo unspecified)
CCc1cccc(NC(=O)Cn2nc(CC)n3c(cc4cc(C)ccc43)c2=O)c1
CCCCN1C(=O)/C(=C2/Sc3ccc(Cl)cc3N2CC)SC1=S
COCCn1c(C)cc(C(=O)COC(=O)CNC(=O)c2ccco2)c1C
COc1cc([N+](=O)[O-])ccc1NC(=O)CN1CCCC1
Cc1cc(C(=O)Nc2cccc(C(F)(F)F)c2)c2c(C)nn(-c3cccc(F)c3)c2n1
COc1cc(CN2CC(C)CC(C)C2)cc([N+](=O)[O-])c1O (stereo unspecified)
COc1ccc(S(=O)(=O)Nc2cc3c(C(=O)OC(C)C)c(C)oc3c3ccccc23)cc1
COc1ccc(-n2nnc(-c3nsc(NC(=O)c4ccc(C)c(C)c4)n3)c2C)cc1Cl
O=C(N/N=C/c1c[nH]c2ccccc12)c1cc2ccccc2o1
CN(C(=O)CN1C(=O)/C(=C/c2ccc(Cl)cc2)SC1=S)C1CCS(=O)(=O)C1 (stereo unspecified)
C#CCOc1ccc(C2CC(=O)Nc3c2c(C)nn3-c2nc(C)cc(C)n2)cc1 (stereo unspecified)
O=C(OCc1cc(=O)n2nc(C3CC3)sc2n1)c1ccccc1Cl
O=C(CCN1CCN(c2ccccc2)CC1)NNC(=S)Nc1ccccc1
COc1cccc(/C=C2/SC(=S)N(CC(=O)NC3C=CS(=O)(=O)C3)C2=O)c1 (stereo unspecified)
Cc1ccnc(N2CCCC(C(=O)NC3CC3)C2)n1 (stereo unspecified)
CCOC(=O)c1ccccc1NC(=O)CSc1nc2ccccc2c(=O)[nH]1
O=C(NCCCn1ccnc1)c1ccccc1F
CCOc1cccc(CNC(=O)c2ccc(N3CCCC3)c(NC(=O)Nc3ccccc3CC)c2)c1
Cc1cc(OCC(=O)NC2CCN(C)CC2)ccc1[N+](=O)[O-]
CCc1nc2cccnc2n1-c1ccc(CC(=O)Nc2c(C)cccc2C)cc1
COc1cc(C2C(C#N)=C(N)Oc3n[nH]c(-c4ccccn4)c32)cc(OC)c1OC (stereo unspecified)
Brc1ccc2c(c1)NC(c1cccnc1)=NC(c1ccccc1)=N2
Cc1nc2nc(SCC(=O)NC3CCC(C)CC3)nn2c(C)c1Cc1ccccc1Cl (stereo unspecified)
CCOc1ccc(-n2c(SCC(=O)NCc3ccccc3)nc3n[nH]c(C)c3c2=N)cc1
Cc1ccc(NC(=O)c2oc3ccc(S(=O)(=O)N4CCCCC4)cc3c2C)cc1Cl
Cc1ccc(CN2CCC(CNC(=O)c3cnn(-c4ccccc4Cl)c3C3CCN(C(=O)OC(C)(C)C)CC3)CC2)cc1
COc1cccc(NC(=O)C2CCN(c3cc(C)nc4c(-c5ccc(Cl)cc5)c(C)nn34)CC2)c1
Cc1ccc(C2=N/C(=C\c3ccc(OS(=O)(=O)c4ccc(C)cc4)cc3)C(=O)O2)cc1
CCCNC(=O)c1ccc2c(c1)ncn2-c1ccc(C)cc1C
COc1cc(C(=O)NCCS(=O)(=O)N2CCN(c3ccccc3)CC2)cc(OC)c1OC
O=C(NCc1cccnc1)c1cn(-c2ccccc2)nc1-c1cccs1
O=c1cc(-c2ccccc2)n2c(SCc3ccccc3)nnc2[nH]1
COc1ccc(-c2noc(CSc3nc(C)cc(=O)[nH]3)n2)cc1OC
COc1ccccc1CNS(=O)(=O)c1cc(Br)cc2c1N(C(C)=O)C(C)C2 (stereo unspecified)
CC(=O)Nc1cc(C(=O)NCc2ccc(F)cc2Cl)ccc1Sc1ccc(Cl)cc1
CCc1ccc(Sc2cc(C(=O)NCCCOC(C)C)c3ccccc3n2)cc1
CC1=C(c2ccc(C)c(C)c2)S(=O)(=O)NC1=NCc1ccccc1Cl
CCN(CC)C(=O)CSc1nc2ccsc2c(=O)n1Cc1ccccc1Cl
O=C(NCCCN1CCOCC1)c1cc2c(s1)CCC2
COc1ccc(-c2cn3ccc(C)cc3n2)cc1
O=C(c1cncc(Br)c1)N1CCN(c2ccc([N+](=O)[O-])cc2)CC1
Cc1cc(C)cc(N)c1
CC1=C(C(=O)OCc2ccc(C)cc2)C(c2c(Cl)cccc2Cl)CC(=O)N1 (stereo unspecified)
CC(=O)c1ccc(NC(=O)CSc2nnc(NC(=O)Nc3ccccc3)s2)cc1
CCOC(=O)/C(C#N)=C/c1ccc(N2CCN(Cc3ccccc3)CC2)cc1
COc1ccc(CNC(=O)c2cc3c(s2)-c2ccccc2OC3)cc1
O=C(NCCc1ccccc1)c1ccc2c(c1)N(Cc1ccccc1)C(=O)c1ccccc1S2(=O)=O
CCCCCn1c(=O)[nH]c2cc(C(=O)Nc3ccc(F)cc3)ccc2c1=O
CC1=C(C(=O)N2CCN(c3cccc(C(F)(F)F)c3)CC2)C2(CCCCC2)OC1=O
COc1ccccc1Nc1nc(N)nc(CSC(=S)N2CCOCC2)n1
Cc1oc2ccc(O)c(CN3CCOCC3)c2c1C(=O)Nc1cccc(Cl)c1C
O=C(CCCn1c(=O)c2cccn2c2cccnc21)NCc1ccc(F)cc1
O=S(=O)(c1ccc(Cl)cc1)c1nnn2c1nc(NC1CCCC1)c1sccc12
CCOC(=O)c1c(C)[nH]c(C)c1S(=O)(=O)N(C)CC(=O)N1CCN(c2ccccc2)CC1
Cc1ccc(CCNC(=O)Cn2c(-c3cccs3)cc3cc(F)ccc32)cc1
Cc1ccc(CNC(=O)CCc2c(C)nc3c(c(C)nn3-c3ccccc3)c2C)cc1
COC(=O)CC1Oc2ccccc2-n2cc(-c3ccccc3)nc21 (stereo unspecified)
COc1ccc(OCC(O)CNC(=O)Nc2ccc(Cl)cc2)cc1 (stereo unspecified)
COC(=O)CCNc1ccc2c(c1)OCCO2
CCOc1ccc(S(=O)(=O)c2cn(Cc3ccc(OC)cc3)c3ccc(F)cc3c2=O)cc1
COC(=O)C1=C(C)N(C)C(=S)NC1c1ccccc1 (stereo unspecified)
N#Cc1ccc(OCc2nnc(-c3ccc([N+](=O)[O-])cc3)o2)cc1
Cc1cc2c(cc3c(SCc4nc(-c5ccccc5)oc4C)nnc(C)n32)o1
CCN(CC)S(=O)(=O)c1ccc2c(c1)N(CC(=O)NCC(C)c1ccccc1)C(=O)CO2 (stereo unspecified)
COc1ccc(N2CCN(C(=O)c3ccc4c(Cl)c5c(nc4c3)CCCC5)CC2)cc1
CCOC(=O)c1ccc(NC(=O)C2CC(=O)N(c3ccc(C(C)C)cc3)C2)cc1 (stereo unspecified)
Cc1ccc(-n2c(SCC(=O)c3ccccc3)nc3c([nH]c4ccccc43)c2=O)cc1
CCc1ccc(CNCc2c(C(=O)O)n(Cc3ccc(F)cc3Cl)c3cc(OC)ccc23)cc1
COc1ccc(N2C(=O)C(Cc3ccccc3)NC2=S)cc1 (stereo unspecified)
COC(=O)c1c(NC(=O)C(C)Oc2ccc(Cl)c(C)c2)sc(C)c1C (stereo unspecified)
COc1ccc(CNC(=O)C(C)n2nc(C)c3c(C)n(-c4ccccc4)nc3c2=O)c(OC)c1 (stereo unspecified)
CN(CC1CCCO1)S(=O)(=O)c1ccc(C(=O)Nc2ccc([N+](=O)[O-])cc2)cc1 (stereo unspecified)
COc1ccc(/C=C2\SC(=O)N(CCC(=O)NCCCn3ccnc3)C2=O)cc1
COC(=O)c1ccc(NC(=O)CSc2n[nH]c(-c3ccccc3)n2)cc1
Cc1nn(CC(=O)NCCc2ccccc2)c(=O)c2c1sc1ccccc12
CCCNc1ncnc2c1c(-c1ccccc1)cn2-c1ccc(OCC)cc1
Cc1ccc(Cl)cc1NC(=O)CCS(=O)(=O)c1ccc(Br)s1

Activity change, negative = inhibition, inactive:
Cn1c(=O)oc2cc(S(=O)(=O)CCC(=O)NCCc3ccc(Cl)cc3)ccc21 7.61% [at 57.1 µM]
